The source made the active and inactive calls. Unless noted, how the calls were made is not given here.
Legend:
[1] = resazurin metabolic signal in HepG2 cells – cell-based, resazurin fluorescence, 24 h, PK04 Diversity Set, profiling panel (AID 1172); conditions: HepG2 viability, higher = more signal; further: test concentration not given here
[2] = budding yeast growth changes without added modifier – OD600, strain BY4716, 24 h, basal condition, primary screen (AID 1173); conditions: S. cerevisiae BY4716 growth, OD600, 24 h; higher = more signal, called active from +8 up or from −8 down
[3] = viability profiling in MM1S myeloma cells – cell-based, resazurin fluorescence, basal, 24 h, PK04 Diversity Set, profiling panel (AID 1174); conditions: higher = more signal, called active from +8 up or from −8 down;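 further: MM1S multiple myeloma cell line; test concentration not given here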
[4] = biological target: Dihydroorotate dehydrogenase (quinone), mitochondrial (Plasmodium falciparum (isolate 3D7)) (UniProt Q08210); experiment: inhibition of P. falciparum DHODH – biochemical, C-terminal His tag, absorbance 600 nm, primary screen (AID 1175); conditions: PfDHODH enzyme, DCIP absorbance 600 nm; higher = more signal, called active from +8 up or from −8 down;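 further: recombinant parasite enzyme with a five histidine tag at its C terminus; test concentration not given here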
[5] = inhibition of PAO1 biofilm formation – strain PAO1, LB-PBS medium, absorbance 600 nm, primary screen (AID 1176); further: test concentration not given here; conditions: P. aeruginosa PAO1 growth/biofilm, A600, 12 h; higher = more signal
[6] = growth modulation of vineyard yeast isolate – strain RM11-1a, OD600, basal, 24 h, primary screen (AID 1177);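 further: cultures grown under basal conditions with no added stressor; test concentration not given here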; conditions: S. cerevisiae RM11-1a growth, OD600, 24 h; higher = more signal, called active from +8 up or from −8 down
[7] = growth of efflux-deficient E. coli DRC39 – strain DRC39, OD650, 24 h, E. coli filamentation inducers, primary screen (AID 1178);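 further: growth measured as culture turbidity by optical density at 650 nm; test concentration not given here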; conditions: E. coli DRC39 acrAB, higher = more signal, called active from +8 up or from −8 down
[8] = growth of efflux-deficient E. coli DRC39 – strain DRC39, OD650, 48 h, E. coli filamentation inducers, primary screen (AID 1179);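 further: screen aims at cell division blockers that make cells filament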; conditions: E. coli DRC39 delta-acrAB growth, higher = more signal, called active from +8 up or from −8 down
[9] = viability profiling in RPMI8226 myeloma cells – cell-based, resazurin fluorescence, basal, 24 h, PK04 Diversity Set, profiling panel (AID 1180); conditions: higher = more signal;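 further: RPMI8826 multiple myeloma cell line at 5000 cells per well; test concentration not given here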
[10] = biological target: E3 ubiquitin-protein ligase XIAP (Homo sapiens) (UniProt P98170); experiment: small molecules binding XIAP protein – biophysical, small-molecule microarray, fluorescence 635 nm, primary screen (AID 1181); conditions: higher = more signal;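 further: score merges 667 nm emission and signal to noise over triplicate slides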
E3 ubiquitin-protein ligase XIAP (Homo sapiens), sequence (P98170 whole entry, looked up): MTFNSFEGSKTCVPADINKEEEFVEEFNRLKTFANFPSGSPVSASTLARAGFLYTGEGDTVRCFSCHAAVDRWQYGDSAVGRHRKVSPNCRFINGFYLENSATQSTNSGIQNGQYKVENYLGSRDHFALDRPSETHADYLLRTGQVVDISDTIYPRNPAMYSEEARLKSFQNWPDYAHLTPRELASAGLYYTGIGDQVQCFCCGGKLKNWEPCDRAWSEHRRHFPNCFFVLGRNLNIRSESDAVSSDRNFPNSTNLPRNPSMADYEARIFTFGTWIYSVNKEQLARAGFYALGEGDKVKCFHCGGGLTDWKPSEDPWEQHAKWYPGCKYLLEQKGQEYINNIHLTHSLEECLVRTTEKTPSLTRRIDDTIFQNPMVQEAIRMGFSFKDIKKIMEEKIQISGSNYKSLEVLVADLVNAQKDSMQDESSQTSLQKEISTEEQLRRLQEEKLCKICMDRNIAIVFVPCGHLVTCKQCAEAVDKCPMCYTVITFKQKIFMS

Dihydroorotate dehydrogenase (quinone), mitochondrial (Plasmodium falciparum (isolate 3D7)), sequence (Q08210 whole entry, looked up): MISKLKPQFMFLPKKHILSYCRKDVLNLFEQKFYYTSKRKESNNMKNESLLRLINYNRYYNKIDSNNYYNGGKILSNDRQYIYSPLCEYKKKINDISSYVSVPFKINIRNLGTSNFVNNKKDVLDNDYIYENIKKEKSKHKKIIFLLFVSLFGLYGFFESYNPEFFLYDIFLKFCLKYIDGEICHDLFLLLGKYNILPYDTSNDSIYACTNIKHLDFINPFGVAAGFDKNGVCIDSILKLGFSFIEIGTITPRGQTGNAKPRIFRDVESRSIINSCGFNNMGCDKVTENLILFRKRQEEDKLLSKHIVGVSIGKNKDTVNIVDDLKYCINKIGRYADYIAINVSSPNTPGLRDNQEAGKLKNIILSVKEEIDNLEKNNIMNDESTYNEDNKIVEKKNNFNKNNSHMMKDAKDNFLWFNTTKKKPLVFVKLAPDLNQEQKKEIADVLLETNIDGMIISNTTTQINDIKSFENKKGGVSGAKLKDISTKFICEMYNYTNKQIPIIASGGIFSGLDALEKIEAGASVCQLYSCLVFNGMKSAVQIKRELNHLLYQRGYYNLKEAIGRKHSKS

Row | Compound | z-score [1] | z-score [2] | z-score [3] | composite z-score [4] | z-score [5] | z-score [6] | z-score [7] | z-score [8] | z-score [9] | composite z-score [10]
1 | CCOC(=O)CCN1C(=O)[C@H]2[C@H]3[C@H](O)[C@H](O)CC(=NNC(=O)OCc4ccccc4)[C@H]3CC[C@H]2C1=O | -0.0842 | -0.712 (inactive) | -0.364 (inactive) | -0.192 (inactive) | 1.1 (inactive) | -1.26 (inactive) | -0.213 (inactive) | -0.354 (inactive) | 0.0536 | -0.163
2 | COc1ccc(O[C@H]2C=C[C@@H](c3ccccc3)O[C@@H]2CO)cc1 | 0.121 | -4.83 (inactive) | 0.222 (inactive) | -0.163 (inactive) | 0.438 (inactive) | 0.0505 (inactive) | 0.137 (inactive) | -0.447 (inactive) | -0.5 | -0.042
3 | CN1CCc2nc(-c3ccccc3)c(-c3ccccc3)cc2C1 | 0.713 | 0.0367 (inactive) | 0.476 (inactive) | -0.191 (inactive) | -0.364 (inactive) | 0.298 (inactive) | 0.38 (inactive) | 0.105 (inactive) | 0.639 | 0.0024
4 | C=CC[C@@H]1C=CC(ON=C(C)C)[C@@H](CO)O1 (stereo not given in full) | -0.689 | 0.381 (inactive) | -0.389 (inactive) | 0.532 (inactive) | -0.254 (inactive) | 1.1 (inactive) | 0.832 (inactive) | -1.16 (inactive) | 0.283 | -0.267
5 | O=C1[C@H]2[C@H]3[C@H](O)[C@H](O)CC(=NO[C@@H]4O[C@H](CO)[C@@H](O)[C@H](O)[C@H]4O)[C@@H]3CC[C@H]2C(=O)N1c1cccc(Oc2ccccc2)c1 | 0.647 | 0.0857 (inactive) | -0.602 (inactive) | -0.111 (inactive) | -0.343 (inactive) | 0.0867 (inactive) | -0.492 (inactive) | -0.961 (inactive) | 0.279 | -0.124
6 | CC(C)=CCCC(C)=CCON=C1[C@H]2CCn3c(=O)n(-c4ccccc4)c(=O)n3[C@H]2[C@H](O)[C@@H]2O[C@H]12 | -0.792 | -3.89 (inactive) | -2.7 (inactive) | -0.197 (inactive) | 0.717 (inactive) | -0.0881 (inactive) | -0.611 (inactive) | 0.092 (inactive) | -2.03 | 0.293
7 | COc1ccc(COC(=O)NN=C2C[C@@H](O)[C@@H](O)[C@@H]3[C@@H]4C(=O)N(Cc5ccc6c(c5)OCO6)C(=O)[C@@H]4CC[C@H]23)cc1 | -0.318 | 0.321 (inactive) | -0.0139 (inactive) | -0.394 (inactive) | -0.273 (inactive) | 0.139 (inactive) | 0.586 (inactive) | 1.17 (inactive) | 0.18 | 0.0498
8 | O=C(NN=C1C[C@@H](O)[C@@H](O)[C@@H]2[C@@H]3C(=O)N(Cc4ccccc4)C(=O)[C@@H]3CC[C@H]12)OCc1ccccc1 | 0.604 | -0.921 (inactive) | 1.14 (inactive) | -0.993 (inactive) | 0.471 (inactive) | -0.948 (inactive) | 0.59 (inactive) | -0.783 (inactive) | 0.9 | -0.21
9 | CCOC(=O)NN=C1C[C@@H](O)[C@@H](O)[C@@H]2[C@@H]3C(=O)N(c4ccc(F)cc4F)C(=O)[C@@H]3CC[C@H]12 | 0.99 | -0.468 (inactive) | 1.44 (inactive) | -2.51 (inactive) | 0.614 (inactive) | -0.738 (inactive) | 0.284 (inactive) | 0.498 (inactive) | 0.241 | -0.176
10 | CC(C)(C)N1C(=O)[C@H]2[C@H]3[C@H](O)[C@H](O)CC(=NNC(=O)OCc4ccccc4)[C@H]3CC[C@H]2C1=O | -0.558 | -4.15 (inactive) | 0.0137 (inactive) | -2.25 (inactive) | 0.118 (inactive) | -0.589 (inactive) | 0.352 (inactive) | -0.645 (inactive) | -0.198 | 0.0282
11 | CC(=O)OC[C@H]1O[C@H](CC=NOC[C@@H](O)[C@H]2O[C@@H]3OC(C)(C)O[C@@H]3[C@H]2O)C=C[C@@H]1OC(C)=O | 0.287 | 0.933 (inactive) | -1.15 (inactive) | 0.189 (inactive) | -0.124 (inactive) | 1.08 (inactive) | 0.644 (inactive) | -0.717 (inactive) | -0.754 | 0.013
12 | CC(CCN1CCc2nc(-c3ccccc3)c(-c3ccccc3)cc2C1)=NO[C@H](C)c1cn([C@H](CO)Cc2ccccc2)nn1 | -0.391 | -1.74 (inactive) | 0.474 (inactive) | -1.38 (inactive) | 0.593 (inactive) | -0.222 (inactive) | -0.424 (inactive) | -1.95 (inactive) | 0.2 | -0.156
13 | CC(C)=NO[C@H](C)c1cn([C@@H]2COC[C@H]2O)nn1 | -1.51 | -0.0346 (inactive) | -0.508 (inactive) | 0.0741 (inactive) | 0.101 (inactive) | -0.683 (inactive) | 0.504 (inactive) | 0.82 (inactive) | -0.469 | -0.152
14 | CCCNC(=O)OC[C@H]1O[C@H](CCON=C[C@@H](C)[C@H](OCc2ccccc2)C(C)C)C=C[C@@H]1Oc1ccc(OC)cc1 | -0.208 | -0.682 (inactive) | -2.5 (inactive) | -1.78 (inactive) | -0.242 (inactive) | -2.27 (inactive) | 0.0465 (inactive) | 0.428 (inactive) | -0.58 | -0.357
15 | O=C1[C@H]2[C@H]3[C@H](O)[C@H](O)CC(=NO[C@@H]4O[C@H](CO)[C@@H](O)[C@H](O)[C@H]4O)[C@H]3CC[C@H]2C(=O)N1c1ccc(F)cc1F | 0.487 | 0.191 (inactive) | -0.141 (inactive) | -1.08 (inactive) | -0.377 (inactive) | -0.638 (inactive) | 0.166 (inactive) | -0.196 (inactive) | 0.371 | 0.394
16 | C[C@H]1CC[C@H]2C(=O)N[C@H](Cc3ccccc3)C(=O)N2[C@@H]1c1ccccc1 | -0.69 | -0.512 (inactive) | -0.322 (inactive) | 0.868 (inactive) | -0.327 (inactive) | 0.0033 (inactive) | 0.718 (inactive) | 0.295 (inactive) | -0.142 | -0.24
17 | CO[C@@H](C1CCCCC1)[C@@H](C)[C@H](OCc1cccc(Br)c1)[C@@H](C)CO | 0.414 | -2.13 (inactive) | -0.885 (inactive) | 0.0434 (inactive) | -0.127 (inactive) | -0.0839 (inactive) | -0.275 (inactive) | -0.776 (inactive) | -0.835 | -0.16
18 | CO[C@H]1COC(=O)[C@H](C)COC(=O)[C@@H](OCc2ccccc2)C=C[C@@H]1C | 0.176 | -2.14 (inactive) | -0.114 (inactive) | 0.175 (inactive) | -0.355 (inactive) | -0.077 (inactive) | 1.02 (inactive) | 0.636 (inactive) | -0.476 | -0.138
19 | CCOC(=O)[C@H](CC(C)C)NC(=O)CCC1CC(OC(=O)NCCc2ccc(F)cc2)CC2(CCCC(COC(=O)NCc3cccc(C(F)(F)F)c3)O2)O1 (stereo not given in full) | 0.0989 | 0.924 (inactive) | 0.0492 (inactive) | 0.324 (inactive) | 0.672 (inactive) | 0.924 (inactive) | 0.687 (inactive) | 0.0609 (inactive) | 0.15 | -0.383
20 | O=C1[C@H]2CCn3c(=O)n(Cc4cc5c(cc4Cl)OCO5)c(=O)n3[C@H]2[C@H](O)[C@@H]2O[C@H]12 | -0.581 | -0.0756 (inactive) | -1.3 (inactive) | -0.877 (inactive) | -0.838 (inactive) | 0.533 (inactive) | 0.552 (inactive) | 0.669 (inactive) | -1.3 | -0.146
21 | COc1ccc(OC[C@H]2CN3[C@@H](CC[C@@H](C)[C@@H]3c3ccc(Br)cc3)C(=O)O2)cc1 | -0.699 | -1.63 (inactive) | 0.649 (inactive) | 0.217 (inactive) | -1.52 (inactive) | -0.13 (inactive) | -1.87 (inactive) | -1.35 (inactive) | -0.134 | -0.129
22 | O=C1CCCC=C1C(O)c1ccc([N+](=O)[O-])cc1 (stereo not given) | -0.426 | -0.851 (inactive) | -0.57 (inactive) | -0.42 (inactive) | -0.47 (inactive) | -0.66 (inactive) | 0.47 (inactive) | 0.4 (inactive) | -0.865 | -0.0019
23 | CO[C@@H]1C=CCC(=O)N[C@@H](C)C(=O)OC[C@@H](NS(=O)(=O)c2ccc(C)cc2)[C@H](C)C=CCC(=O)OC[C@H]1C | -0.0689 | -0.872 (inactive) | -0.0213 (inactive) | -0.165 (inactive) | -0.212 (inactive) | -0.876 (inactive) | 0.0721 (inactive) | -0.418 (inactive) | 0.135 | 0.201
24 | O=C1[C@H]2[C@H]3[C@H](O)[C@H](O)CC(=NOC[C@@H](O)COCc4ccco4)[C@@H]3CC[C@H]2C(=O)N1C1CCCCC1 | -0.31 | 0.446 (inactive) | -0.226 (inactive) | -0.308 (inactive) | 0.0457 (inactive) | 0.153 (inactive) | 0.326 (inactive) | 0.132 (inactive) | -0.415 | -0.28
25 | CCN(CC)CC(O)CN1CCCCc2nc(C)c(C)cc21 (stereo not given) | -0.148 | -0.571 (inactive) | 0.423 (inactive) | -2.78 (inactive) | 0.711 (inactive) | -1.48 (inactive) | 0.721 (inactive) | 0.0142 (inactive) | 0.259 | -0.271
26 | CO[C@@H]1COC(=O)[C@H](COCc2ccccc2)NC(=O)CC=C[C@@H](C)[C@H](OC)COC(=O)[C@@H](C)NC(=O)CC=C[C@H]1C | 0.532 | -1.01 (inactive) | -2.05 (inactive) | 0.262 (inactive) | -0.908 (inactive) | 0.496 (inactive) | 1.4 (inactive) | 0.287 (inactive) | -0.795 | -0.0939
